CHX counter – affects cycloheximide protein synthesis inhibition readout, counter-screen. cell reporter, cycloheximide protein synthesis inhibition counterscreen. max response, %. 300,000 compounds, 12% hits. AID 2314; in the data active = max response mostly above about 13%, no sharp cut-off; inactive = mostly below about 14%; also: read at 38.3 µM for the half of the compounds with a filed dose; 0% is about no effect
Shiga toxin inh – Shiga toxin inhibition. Vero cells, Shiga toxin protein synthesis inhibition reporter. 290,000 compounds, 9.2% hits. AID 2315. inhibition, % at 38.7 µM; in the data active = inhibition mostly above about 28%, no sharp cut-off; inactive = mostly below about 43%; also: 0% is about no effect
Giardia FBPA inh – Giardia lamblia aldolase inhibition; purified Giardia FBPA; 290,000 compounds, 0.71% hits; Potency, µM (top dose mostly 59.6 µM), inactives show at the highest dose activity, negative = inhibition, actives largely listed as inhibitors; A8B2U2; also: potency is read from the fitted curve at half-maximal effect; % is scaled to controls: 0 for no effect and ±100 for the full control effect; nearly all actives have a fitted effect of over 55% in size
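40 nM FBPA preincubated 10 min at RT with compound (up to 57.5 uM final), then substrate plus GAPDH/TPI/NAD/arsenate coupling and diaphorase/resazurin added. Fluorescence read after 20 min at RT, 525/598 nm.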
NS1 function inh – inhibitors of influenza NS1 protein function; Potency, µM (series often up to 46.1 µM), inactives show at the top dose activity, positive = more growth; 270,000 compounds, 0.4% hits; AID 2326; calls by dose curve; also: potency is read from the fitted curve at half-maximal effect; actives are rising curves; nearly all actives have a fitted effect of over 50% in size
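Growth recovery, yeast-based: influenza A NS1 expressed in S. cerevisiae causes slow growth, and suppressors are detected by OD600. The parent strain without NS1 is used as positive control.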
LmPK inh – inhibitors of Leishmania mexicana pyruvate kinase. Potency, µM (top dose mostly 57.5 µM), for the others: at the highest dose activity change, negative = inhibition, actives largely listed as inhibitors. Q27686. purified LmPK, Kinase-Glo ATP luminescence, 1 h. 290,000 compounds, 0.37% hits; also: potency is read from the fitted curve at half-maximal effect; % is scaled to controls: 0 for no effect and ±100 for the full control effect
Target sequence (Q27686 whole entry, looked up): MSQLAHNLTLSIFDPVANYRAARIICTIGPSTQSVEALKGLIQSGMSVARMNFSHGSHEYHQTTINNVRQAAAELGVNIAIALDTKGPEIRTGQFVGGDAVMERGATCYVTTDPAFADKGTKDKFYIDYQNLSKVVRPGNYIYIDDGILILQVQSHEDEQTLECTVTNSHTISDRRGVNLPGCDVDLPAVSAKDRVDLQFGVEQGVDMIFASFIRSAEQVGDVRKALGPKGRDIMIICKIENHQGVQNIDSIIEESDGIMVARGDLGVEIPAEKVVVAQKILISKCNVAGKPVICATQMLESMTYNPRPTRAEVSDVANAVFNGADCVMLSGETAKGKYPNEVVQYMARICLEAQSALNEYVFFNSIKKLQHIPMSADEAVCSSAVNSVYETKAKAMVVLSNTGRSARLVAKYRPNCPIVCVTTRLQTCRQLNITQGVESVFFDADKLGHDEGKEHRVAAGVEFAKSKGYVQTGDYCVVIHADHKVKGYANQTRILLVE
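Purified LmPK (0.1 nM) converted ADP (0.1 mM) to ATP with PEP (0.5 mM) in imidazole buffer pH 7.2 with KCl and MgCl2, 1 h at room temperature. ATP was read by Kinase-Glo luminescence; data normalized to uninhibited and no-enzyme controls.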
* = called active by the depositor; i = inactive; ? = inconclusive; nt = no result given. Compounds with a hit are over-represented: about 14% of the library has one in this group of screens. Unless noted, calls follow the shape of the dose curve; as a rule, active = well fitted curve in the direction sought with a large enough effect; inconclusive = small, poorly fitted or top-dose-only effect, or another doubt; inactive = no such curve, though single readings can be large; an effect the other way counts as inactive or inconclusive.

SMILES	CHX counter	Shiga toxin inh	Giardia FBPA inh	NS1 function inh	LmPK inh
CC1=NNC(=S)NCCCN2CCN(CCCNC(=S)NN=C(C)C=NNC(=S)NCCCN3CCN(CCCNC(=S)NN=C1)CC3)CC2	nt	nt	nt	0.0%	nt
N#Cc1cccc(C(=O)Nc2cccc(S(=O)(=O)N3CCCC3)c2)c1	7.2	3.4	nt	9.3%	-6.4%
Cc1ccc(S(=O)(=O)N(CC(O)CN2CCOCC2)c2cccc([N+](=O)[O-])c2)cc1 (stereo not drawn)	-1.3	-10.7	3.7%	-3.8%	2.3%
COc1cccc(NC(=O)C2C3CCC4C(CCC32)C4(Cl)Cl)c1 (stereo not drawn)	14.8*	40.3	-3.9%	-5.3%	0.8%
CCN(CC)c1ccc(/C=C(/C#N)c2nc3ccc(C)cc3[nH]2)c(OC(C)C)c1	14.7*	22.2	-8.8%	18.3%	-1.4%
Cc1cc(C)cc(NC(=O)Cn2c(SCc3cc(C)ccc3C)nc3ccncc32)c1	75.6*	89.2*	1.5%	2.0%	-2.9%
Cc1ccc(C(=O)/C=C/c2ccc(-c3ccc(C)cc3)o2)cc1	14.8	13.2	-7.9%	-0.2%	-20.3%
c1ccc(CNc2nc(-c3ccc4c(c3)OCO4)nc3ccccc23)cc1	nt	nt	-14.4%	nt	nt
COc1cccc(NC(=O)Nc2ccc3c(c2)CCC3)c1	38.6*	74.5*	nt	-3.5%	-7.9%
O=C(O)c1ccccc1-c1ccccc1C(=O)Nc1ccc(F)cc1	-1.2	-7.4	14.5%	0.6%	1.3%
O=C(CCN1CCN(c2ccccc2F)CC1)Nc1cccc(F)c1	1.8	1.4	-0.9%	-0.2%	8.1%
CC(=O)O[C@H]1CC2(C)[C@@H](C[C@@H](O)[C@H]3[C@@]4(C)CC[C@@H](O)[C@@H](C)[C@@H]4CC[C@@]32C)C1=C(CCC=C(C)C)C(=O)O (stereo partly drawn)	nt	nt	-2.0%	?	nt
CC(=O)Nc1ccc(S(=O)(=O)Nc2nc3ccccc3nc2N2CCCCCC2)cc1	-5.7	-20.6	13.4%	11.5%	3.3%
N#Cc1ccc(S(=O)(=O)N2CCN(S(=O)(=O)c3ccc4c(c3)OCCO4)CC2)cc1	-1.7	21.6	nt	nt	nt
Cn1c(=O)c(=O)n(C)c2cc(S(=O)(=O)Nc3ccc4c(c3)OCCO4)ccc21	61.6*	115.2*	-21.8%	-4.4%	1.8%
N#C/C(=C\c1ccco1)C(=O)NCC1CCCO1 (stereo not drawn)	17.5*	49.9*	3.4%	1.2%	-4.1%
Cc1c2c(c(O)c3c(O)cccc13)C(=O)O[C@H]2C1C(N(C)C)C(O)=C(C(N)=O)C(=O)[C@H]1O (stereo partly drawn)	-9.0	11.4	9.98µM*	nt	nt
Cc1nn(-c2ccc(N3CCOCC3)nn2)c(C)c1CCC(=O)Nc1ccc(F)cc1	21.4*	9.8	-14.9%	2.4%	-2.1%
CC(=O)CSc1ccc(-c2nc3ccccc3[nH]2)cn1	15.7*	nt	-11.4%	-38.3%	?
O=S(=O)(Nc1cccc(S(=O)(=O)N2CCOCC2)c1)c1ccc2c(c1)OCCO2	-1.0	-7.1	9.9%	nt	-0.6%
COc1ccc(-n2c(=O)c(-c3ccc(F)c(F)c3)nc3cncnc32)cc1	nt	nt	-0.7%	nt	nt
Clc1ccc(Cc2nc(-c3cccnc3)no2)cc1	17.0*	9.6	0.9%	-25.7%	-0.7%
CN(C)CCCOc1c2ccccc2n(Cc2ccccc2)[n+]1[O-]	-3.0	-11.9	-6.5%	nt	nt
CCc1ccccc1NC1c2ccccc2C(=O)N1c1cc(C)ccn1 (stereo not drawn)	1.2	24.6	-2.8%	-3.9%	-0.5%
CN1C(=O)/C(=C2\SC(N)=NC2=O)c2ccccc21	0.4	-2.2	3.8%	3.2%	-0.7%
CC(=C/c1ccc(C(C)C)cc1)/C=N/NC(=O)Cn1nc(C)cc1C	18.0*	65.3	5.2%	8.6%	0.5%

Screening data deposited in PubChem BioAssay by National Center for Advancing Translational Sciences (NCATS).
